# Assay outcomes from PubChem BioAssay.
# An excerpt weighted towards active compounds, which were near 11% of everything screened.
# VACV mCherry inh: inhibitors of vaccinia virus infection (mCherry reporter signal) | Vaccinia virus mCherry reporter infection, fluorescence | Potency, µM (series often up to 36.5 µM), for the others: at the highest dose activity change, negative = inhibition, most hits filed as inhibitors | 310,000 tested, 0.63% active; calls by dose curve; tested in A549 cells; further: potency means the concentration at half of the fitted maximal effect; on the % scale 0 is the no-effect control and ±100 the full control effect; nearly all actives have a fitted effect of over 35% in size
# NS1 function inh: blocks influenza NS1 protein function; AID 2326; 270,000 tested, 0.4% active; Potency, µM (series often up to 46.1 µM), for inactives: at the top dose activity, positive = more growth; calls by dose curve; further: potency means the concentration at half of the fitted maximal effect; actives are rising curves; nearly all actives have a fitted effect of over 50% in size
#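 Read-out: OD600 growth recovery of NS1-expressing budding yeast. Cells grown overnight at 30C in -URA glucose medium, washed, resuspended and diluted 1:100 in 2% galactose assay medium, pH 6.0. Same strain lacking NS1 served as positive control.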
# Pf growth 96h: P. falciparum growth inhibition at 96 hour, primary screen for plastid delayed-death inhibitors; P. falciparum luciferase reporter growth, 96 h; Potency, µM (series often up to 28.7 µM), inactives show at the highest dose activity change, negative = inhibition, most hits filed as inhibitors; 320,000 tested, 6.9% active; further: potency means the concentration at half of the fitted maximal effect; on the % scale 0 is the no-effect control and ±100 the full control effect
#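 P. falciparum expressing integrated firefly luciferase grown in erythrocytes (2% hematocrit, 0.05% parasitemia final) with compounds for 96 hours at 37 C, 5% CO2. Growth inhibition read as loss of luminescence after adding luciferase detection reagent.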
# HCV inhibitor: blocks hepatitis C virus | Potency, µM (doses to about 41.8 µM), for the others: at the top dose activity change, negative = inhibition, hits mostly inhibitors | AID 651820 | Huh7.5.1 HCVcc-Cre infection, luciferase reporter, 44 h | 340,000 tested, 3.4% active; further: potency means the concentration at half of the fitted maximal effect; on the % scale 0 is the no-effect control and ±100 the full control effect
#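 1,000 cells/well; 4 h culture; + compound; + HCVcc-Cre (~0.5 moi); 44 h; luciferase substrate, RT 15 min; read 15 sec.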
# Vaccinia Venus: vaccinia inhibition (Venus reporter) | Vaccinia virus Venus reporter expression, fluorescence | Potency, µM (top dose mostly 36.5 µM), inactives show top-dose activity change, negative = inhibition, usual class: inhibitors | 330,000 tested, 0.46% active | AID 720580; calls by dose curve; tested in A549 cells; further: potency means the concentration at half of the fitted maximal effect; on the % scale 0 is the no-effect control and ±100 the full control effect; nearly all actives have a fitted effect of over 30% in size
# Pf growth 48h: P. falciparum growth inhibition at 48 hours (one generation). P. falciparum luciferase growth in erythrocytes, 48 h. 310,000 tested, 5.9% active. Potency, µM (titrated, usually from 28.7 µM), for the others: at the top dose activity change, negative = inhibition, most hits filed as inhibitors; further: potency means the concentration at half of the fitted maximal effect; on the % scale 0 is the no-effect control and ±100 the full control effect
#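 Firefly luciferase activity from engineered P. falciparum reports growth; inhibitors lower the luminescent signal. Cultures contained 2% hematocrit erythrocytes at 0.1% final parasitemia.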
# NS1 inh valid: influenza NS1 function inhibition validation; shares compounds with NS1 function inh; 1,400 tested, under 10 active; activity change, negative = inhibition, % at 32.9 µM; influenza NS1 function cell assay, 15-point titration; AID 492980; calls by dose curve; further: 0% is about no effect
# Flu PR8 replic: influenza NS1 inhibitors: inhibition of influenza A/PR/8/34 replication; virus titer (log TCID50), log10 TCID50 at 5 µM; 95 tested, 30% active; shares compounds with NS1 function inh; MDCK infected influenza A/PR/8/34, virus titer TCID50; active compounds read low; call rule not given here
# * marks the source's active call; other numbers are inactive results; i = inactive; ? = inconclusive; . = not tested or not shown; [ ] = another dose, or the depositor's remark. Unless noted, the call rests on the fitted dose curve; in most records, active means well fitted inhibition curve with a large enough effect; inconclusive means small, poorly fitted or top-dose-only effect, or another doubt; inactive means no such curve, though single readings can be large or run the other way.
SMILES,VACV mCherry inh,NS1 function inh,Pf growth 96h,HCV inhibitor,Vaccinia Venus,Pf growth 48h,NS1 inh valid,others
Cn1c(=O)c2c(nc(NCCc3ccccc3)n2Cc2ccc(Cl)c(Cl)c2)n(C)c1=O,-17.7%,.,.,.,-14.4%,.,.,
S=C(N/N=C/c1ccc(Cl)cc1)N1CCOCC1,i,-42.7%,46.5%,8.4%,-7.1%,53.9%,.,
Cc1ccc(S(=O)(=O)c2cc3c(=O)n4ccccc4nc3n(CC3CCCO3)c2=N)cc1C (stereo unspecified),-10.1%,8.91µM*,-20.3%,?,-16.4%,3.1%,?,
CCN(CC)S(=O)(=O)c1cccc(NC(=O)C2SC(=Nc3ccc(C)cc3C)C(C(=O)NC(C)COC)=C2N)c1 (stereo unspecified),?,12.6µM*,3.7µM*,?,-29.4%,.,21.5,
CCN(CC)C(=O)c1sc(NC(=O)Cc2cccs2)c(C#N)c1C,-15.6%,-13.1%,-2.9%,-13.8%,-0.6%,-10.1%,.,
COCCOC(=O)c1c(NC(=O)CN2CCOCC2)sc(C(N)=O)c1C,-3.9%,-0.9%,.,0.0%,-21.4%,-12.8%,.,
Cc1c(/C=N/NC(=O)c2ccc(O)cc2)c2ccccn2c1C(=O)c1ccc(F)cc1,-25.8%,8.91µM*,?,?,?,4.15µM*,-7.8,
CC(O)/C=C/c1cccc[n+]1C (stereo unspecified),i,12.6µM*,?,12.5%,-10.9%,?,-6.8,
N#Cc1nc(COc2ccc(Cl)cc2Cl)oc1N1CCN(c2ccccc2)CC1,.,11.2µM*,?,?,.,5.2%,15.8,
c1ccc(CCNC2=NCCCS2)cc1,i,?,?,11.7%,-4.2%,?,-9.0,
O=C(Nc1ccc(Br)cc1)c1cccc(-n2cnnn2)c1,i,12.2%,?,-13.3%,-7.8%,-94.2%,.,
CC(O)c1nc2ccccc2n1Cc1ccccc1 (stereo unspecified),.,1.2%,?,5.1%,.,-27.2%,.,
Cc1ccc(C(=O)O)cc1NC(=S)NC(=O)C(c1ccccc1)c1ccccc1,-6.9%,?,?,6.7%,-6.5%,0.0%,5.8,
Cc1ccn2cc(CC(=O)O)nc2c1,-6.3%,7.2%,4.8%,-2.3%,-1.2%,0.0%,.,
Cc1ccc(C(=O)N/C(=C/c2ccco2)C(=O)N2CCCCCC2)cc1,-24.7%,?,?,-7.8%,13.3%,-5.3%,-4.0,
CCC1CCCCN1C(=O)Cn1c(=O)n(CCCCCC(=O)NCc2ccc(F)cc2)c(=O)c2sccc21 (stereo unspecified),-11.9%,.,.,.,-1.0%,.,.,
COc1ccc(C2N(c3ccc(F)cc3)C(=O)C3CCCN32)cc1 (stereo unspecified),-12.1%,1.12µM*,-29.5%,2.9%,-3.5%,.,3.4,
COC(=O)c1ccc(CSc2nnc(NCc3ccccc3)s2)o1,.,14.1µM*,?,8.1%,-1.0%,?,?,
COc1nc(-c2cccs2)cc(-c2ccc(C)cc2)c1C#N,.,9.4%,?,?,.,?,.,
C/C=C(\C)C(=O)Nc1cccc(C2=NOC3(C2)C[C@@H](C(N)=O)N(C(=O)c2ccccc2C(=O)c2ccccc2)C3)c1 (stereo partly specified),6.6%,-2.4%,?,3.4%[8.37 µM],-4.7%,?,.,
COc1ccccc1NC(=O)Cn1c(=O)n(CCc2c[nH]c3ccccc23)c(=O)c2cccnc21,?,11.2µM*,2.6%,?,-17.7%,?,25.6,
Cc1oc(C)c2c(=O)ccc3c(c12)OC(N)=C(C#N)C3c1ccc(F)cc1 (stereo unspecified),8.1%,8.91µM*,-1.5%[5.75 µM],-2.0%,18.6%,13.1µM*,7.1,
O=C(CSc1nc2ccccc2nc1Cc1ccccc1)NCc1ccccc1Cl,-1.6%,.,.,.,3.9%,.,.,
O=C(COC(=O)/C=C/c1ccc(Cl)cc1)NCCN1C(=O)CSC1=O,.,.,-4.2%,-2.4%,.,2.5%,.,
CC1CC(C)CN(c2ccc(C(=O)NCc3ccc4c(c3)OCO4)cc2[N+](=O)[O-])C1 (stereo unspecified),-7.7%,10µM*,-25.1%,?,-2.7%,-23.7%,-16.8,
SMILES,VACV mCherry inh,NS1 function inh,Pf growth 96h,HCV inhibitor,Vaccinia Venus,Pf growth 48h,NS1 inh valid,others
C=CCN1C(=O)CS/C1=C(\C#N)S(=O)(=O)c1ccc(C)cc1,.,1.58µM*,12.6%,2.9%,157.1%,?,33.6,
O=C(CCNC(=O)C1CCN(S(=O)(=O)c2ccccc2)CC1)NCc1cccnc1,-1.6%,.,.,.,-13.8%,.,.,
C/C(N)=C(/C#N)C(=O)CSc1n[nH]c(-c2ccccc2Br)n1,-13.0%,3.98µM*,?,9.6%,-14.4%,?,-0.5,
CCOC(=O)c1ccc(NC(=O)CSc2ccc(-c3sc(C)nc3C)nn2)cc1,i,.,.,.,-18.4%,.,.,
Cc1ccc(C(=O)N2c3ccccc3OCC2C)cc1 (stereo unspecified),.,-7.2%,8.7%,-4.3%,.,3.4%,.,
Cc1nc2scc(C)n2c(=O)c1S(=O)(=O)NCC1CCN(Cc2ccc(Cl)cc2)CC1,.,-1.8%,?,?,.,0.8%,.,
CCC(=O)Nc1nonc1-c1nc2ccccc2n1Cc1ccccc1,i,-41.9%,.,-9.5%,-27.2%,?,.,
c1ccc(-c2nnc(CN3CCCc4ccccc43)o2)cc1,-13.1%,?,.,?,-6.1%,?,?,
CC(C)(C)n1nnnc1C(c1ccc(F)cc1)N(Cc1ccc(F)cc1)Cc1ccco1 (stereo unspecified),.,2.7%,-16.0%,?,.,?,.,
Cc1ccc(S(=O)(=O)N2CCN(S(=O)(=O)N3CCCCC3)CC2)cc1,-6.5%,9.2%,18.2%,4.8%,-2.4%,14.6%,.,
COc1ccccc1NC(=O)NCC1(N(C)C)CCCCC1,i,?,32.4%,-25.0%,-6.5%,15.3%,-22.6,
O=C(/C=C/c1ccc(Cl)cc1)Nc1ccc(N2CCOCC2)cc1,-10.4%,1.7%,11.6%,-10.7%,-10.7%,-10.6%,.,
O=C(Nc1ccccc1)c1ccccc1NS(=O)(=O)c1ccc(Cl)s1,?,-34.5%,1.9%,?,?,?,.,
Cc1ccc(NC(=O)c2cccs2)cc1,-18.6%,-83.0%,65.7%,-3.8%,-16.1%,.,.,
Oc1ccc(Nc2nc(-c3ccc(O)cc3)cs2)cc1,.,2.82µM*,-22.7%,10µM*,.,-50.3%,10.0,
